Shown are actives, neighbours in structure and some others; about 2.4% of the full set was active somewhere.
Pol eta inh-1: qHTS for Inhibitors of Polymerase Eta; hit rate 1.2% among 390,000; AID 588591, 2011; Potency, µM (series often up to 114 µM), for inactives: top-dose activity change, negative = inhibition, usual class: inhibitors; recombinant Pol eta, fluorescent DNA replication assay; DNA polymerase eta (Homo sapiens), Q9Y253; also: % is scaled to controls: 0 for no effect and ±100 for the full control effect
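Fluorescent replication assay: 50 nM final substrate added after a 15 min room-temperature compound preincubation with 10 nM enzyme. Signal taken at 0 min and again at 10 min.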
Pol kappa inh-1: qHTS for Inhibitors of Polymerase Kappa. purified Pol kappa, fluorescent DNA synthesis assay, 10 min. Potency, µM (top dose mostly 107 µM), for inactives: top-dose activity, negative = inhibition, most hits filed as inhibitors. hit rate 0.53% among 400,000; also: % is scaled to controls: 0 for no effect and ±100 for the full control effect
Target sequence (Q9UBT6 whole entry, looked up): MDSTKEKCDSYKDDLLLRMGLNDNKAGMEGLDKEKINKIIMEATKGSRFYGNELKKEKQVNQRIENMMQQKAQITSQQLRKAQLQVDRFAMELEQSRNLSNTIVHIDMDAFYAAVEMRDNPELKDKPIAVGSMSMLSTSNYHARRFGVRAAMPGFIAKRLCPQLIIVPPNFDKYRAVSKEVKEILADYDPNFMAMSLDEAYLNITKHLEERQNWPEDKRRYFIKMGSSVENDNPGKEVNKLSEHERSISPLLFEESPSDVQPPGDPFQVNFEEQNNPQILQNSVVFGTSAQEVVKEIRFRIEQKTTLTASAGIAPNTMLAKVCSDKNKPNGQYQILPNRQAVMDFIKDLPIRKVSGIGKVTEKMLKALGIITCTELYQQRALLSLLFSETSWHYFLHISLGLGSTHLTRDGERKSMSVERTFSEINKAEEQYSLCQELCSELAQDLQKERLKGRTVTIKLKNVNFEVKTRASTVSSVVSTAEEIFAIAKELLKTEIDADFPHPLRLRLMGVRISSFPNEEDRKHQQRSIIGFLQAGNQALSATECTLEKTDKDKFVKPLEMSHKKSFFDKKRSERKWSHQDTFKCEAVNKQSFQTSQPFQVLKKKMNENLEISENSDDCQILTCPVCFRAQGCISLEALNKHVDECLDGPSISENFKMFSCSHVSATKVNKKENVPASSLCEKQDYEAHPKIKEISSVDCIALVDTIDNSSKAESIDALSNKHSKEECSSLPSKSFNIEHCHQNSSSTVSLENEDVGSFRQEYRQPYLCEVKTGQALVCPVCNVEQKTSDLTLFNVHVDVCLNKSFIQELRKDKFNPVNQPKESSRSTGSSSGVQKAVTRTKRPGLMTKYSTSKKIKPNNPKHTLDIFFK
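Enzyme at 10 nM met test compounds for 15 min at room temperature. Substrate addition (50 nM final) began the reaction, which was monitored by fluorescence at 0 and 10 min.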
Pol iota inh: qHTS for Inhibitors of Polymerase Iota. Potency, µM (highest dose often 115 µM), without a hit: top-dose activity, negative = inhibition, hits mostly inhibitors. AID 588590, 2011. hit rate 1% among 390,000. Pol iota fluorescent replication assay, 10 min. DNA polymerase iota (Homo sapiens), Q9UNA4
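Fluorescent replication assay read twice, at 0 min and 10 min after adding 50 nM (final) substrate. Enzyme (10 nM) and compounds were first incubated 15 min at room temperature; enzyme-free buffer wells were negative controls.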
POLB inh: qHTS Assay for Inhibitors of DNA Polymerase Beta; P06746; Pol beta primer extension/strand displacement, fluorescence kinetic; Potency, µM (doses to about 114 µM), for the others: at the top dose activity change, negative = inhibition, most hits filed as inhibitors; hit rate 1.3% among 340,000; AID 485314, 2010; also: % is scaled to controls: 0 for no effect and ±100 for the full control effect
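10 nM enzyme + cpd, 15 min RT; start with substrate 50 nM final; read 0 min and after 10 min RT. Corrected, normalized data; 4-parameter Hill curve fit.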
WRN inhibitor: qHTS for Inhibitors of WRN Helicase | Bifunctional 3'-5' exonuclease/ATP-dependent helicase WRN (Homo sapiens), Q14191 | WRN helicase unwinding, fluorescent forked duplex, kinetic | Potency, µM (doses to about 114 µM), inactives show at the top dose activity change, negative = inhibition, usual class: inhibitors | hit rate 0.46% among 360,000 | AID 651768, 2012; also: % is scaled to controls: 0 for no effect and ±100 for the full control effect; nearly all actives have a fitted effect of over 55% in size
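Kinetic red-fluorescence monitoring (525/598 nm) tracks WRN helicase activity after 100 nM fluorophore-quencher forked duplex and 2 mM ATP are added to 20 nM enzyme pretreated 15 min at room temperature with compound.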
FEN1 inhibitor: qHTS Assay for the Inhibitors of Human Flap endonuclease 1 (FEN1) | P39748 | Recombinant FEN1 flap cleavage, fluorescence, 15 min | Potency, µM (top dose mostly 114 µM), inactives show at the top dose activity change, negative = inhibition, actives largely listed as inhibitors | hit rate 0.35% among 390,000; also: % is scaled to controls: 0 for no effect and ±100 for the full control effect; nearly all actives have a fitted effect of over 65% in size
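Steps: FEN1 (10 nM) dispensed; compound added by pin tool; 15 min at room temperature; substrate added to 50 nM final; reads at 0 min and 15 min; data normalized and fitted (four-parameter Hill).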
PGK validate: qHTS for inhibitors of Phosphogylcerate Kinase: Hit Validation Screen; AID 686980, 2013; Potency, µM (titrated, usually from 57.5 µM), for inactives: top-dose activity change, negative = inhibition, hits mostly inhibitors; shares compounds with Pol kappa inh-1; TbPGK coupled GAPDH assay, Kinase-Glo luminescence; hit rate 79% among 500; also: % is scaled to controls: 0 for no effect and ±100 for the full control effect; nearly all actives have a fitted effect of over 65% in size
Pol iota confirm: qHTS for Inhibitors of Polymerase Iota: Confirmatory Assay for Cherry-picked Compounds; hit rate 77% among 1,500; AID 720496, 2013; Pol iota primer extension, TAMRA/BHQ fluorescence; Potency, µM, hits mostly inhibitors; shares compounds with Pol kappa inh-1
Pol kappa inh-2: qHTS for Inhibitors of Polymerase Kappa: Confirmatory Assay for Cherry-picked Compounds | purified Pol-kappa, fluorescent strand-displacement substrate | hit rate 76% among 920 | Potency, µM, actives largely listed as inhibitors | shares compounds with Pol eta inh-1 | AID 720501, 2013
Pol eta inh-2: qHTS for Inhibitors of Polymerase Eta: Confirmatory Assay for Cherry-picked Compounds; shares compounds with Pol eta inh-1; hit rate 64% among 2,600; Potency, µM, most hits filed as inhibitors; Pol eta primer extension, TAMRA/BHQ fluorescence, 10 min
Numbers without * were called inactive; ? = inconclusive; · = no result shown; ! = not active in a repeat; [ ] = dose if it differs, or a comment. Calls follow the shape of the dose curve; as a rule, active = well fitted curve in the direction sought with a large enough effect; inconclusive = small, poorly fitted or top-dose-only effect, or another doubt; inactive = no such curve, though single readings can be large; an effect the other way counts as inactive or inconclusive. Potency is read from the fitted curve at half-maximal effect.

SMILES	Pol eta inh-1	Pol kappa inh-1	Pol iota inh	POLB inh	WRN inhibitor	FEN1 inhibitor	Pol iota confirm	Pol kappa inh-2	Pol eta inh-2	others
COc1ccc(/C=C2\C(=O)NC(=O)c3ccccc32)cc1OC	20µM*	-18%	32µM*	·	-12%	-9%	84*	·	30*
O=c1cc(-c2ccc(O)cc2)oc2cc(O)c(C3OC(CO)C(O)C(O)C3O)c(O)c12 (stereo not drawn)	20µM*	40µM*	35µM*	8.9µM*	?	?	34*	·	24*
O=C(N/N=C/c1ccc(-c2ccccc2C(=O)O)o1)c1cccs1	18µM*	25µM*	20µM*	14µM*	?	?	?	·	60*
NS(=O)(=O)c1ccc(-c2ccc(/C=N/NC(=O)c3ccc([N+](=O)[O-])cc3)o2)cc1	4%	-9%	-3%	-17%	-5%	-20%	·	·	·
COc1cc(NC(=O)N2CCN(c3cc(-c4noc(C)n4)ccc3C)CC2)cc(OC)c1OC	-9%	-5%[60.1 µM]	6%	32%	·	-20%	·	·	·
NC(=O)c1ccc(N=Nc2c(O)c3ccccc3[nH]c2=O)cc1	·	·	·	33%	·	·	·	·	·
CC(=O)c1c(C)oc2ccc(NS(=O)(=O)c3ccc(F)cc3C)cc12	-10%	0%	35%	14%	-7%	1%	·	·	·
O=C1NC(=Nc2ccc3ccccc3c2)S/C1=C/c1ccco1	35µM*	?	?	8.9µM*	-4%[11.6 µM]	-8%	38*	27*	?
COc1ccc2[nH]c(C(=O)N/N=C/c3ccc(O)cc3O)cc2c1	?	?	-30%	?	-27%	?	·	·	·
COCCn1c(SC(C)C(=O)NCC2CCCO2)nc2sc3c(c2c1=O)CCC3 (stereo not drawn)	?	-2%	?	·	-23%	1%	·	·	?
COc1ccc(OC)c2c(C)ccnc12	·	6%	-10%	·	·	-7%	·	·	·
C=CCn1c(C)cc(C(=O)Cn2ncc(Cl)c(Cl)c2=O)c1C	28µM*	?	20µM*	11µM*	?	-12%	?	·	76*
O=C(Nc1ccccc1F)c1cc(-c2ccco2)nc2ccccc12	79µM*	-31%	?	·	?	1%	?	·	85*
Nc1c(Br)cc(/C=C/c2ccnc3ccccc23)cc1Br	·	?	?	·	·	-22%	·	·	·
O=C(c1cccc(-n2cccc2)c1)N1CCN(S(=O)(=O)c2c(F)cccc2F)CC1	20µM*	?	22µM*	?	?	-13%	67*	·	76*
COC(=O)\C(C(C)=O)=C(/C=C/C=C/C=C/N(C)C)N(C)C	2.8µM*	22µM*	4µM*	10µM*	21µM*	?	15*	5.3*	6*	PGK validate=4.1µM*
COc1cc(OC)c(OC)cc1/C=C1\Oc2cc(OCC(=O)N3Cc4ccccc4C[C@H]3C(=O)O)ccc2C1=O	22µM*	79µM*	?	?	?	?	27*	·	21*
O=C(NNC(=O)c1cc2cc3ccccc3nc2s1)c1cccc(Cl)c1	?	79µM*	?	1.4µM*	?	-16%	?	·	·
CCc1nnc(NC(=O)C(=O)c2cc(C)n(-c3ccccc3)c2C)s1	50µM*	-5%	-21%	15%	·	-3%	?	13*	85*
COC(=O)c1nn(-c2ccc3c(c2)CCN3C(C)=O)cc1O	-9%	-4%	44%	-12%	-15%	-12%	·	·	·	PGK validate=21µM*
CCC(=O)OC1(C)C(=O)C2=COC(c3ccc(OC)cc3)=CC2=C(Br)C1=O (stereo not drawn)	45µM*	?	?	?	-24%[57.1 µM]	-14%	·	·	·	PGK validate=21µM*
Nc1ccc(-c2c3ccc(=O)cc-3oc3cc(O)ccc23)cc1C(=O)O	20µM*	79µM*	25µM*	45µM*	?	-35%	·	15*	30*
CCOc1ccccc1NC(=O)CSc1nc2c(c(=O)[nH]1)CCC2	·	-13%	-15%	1%	·	10%	·	·	·
Cc1cccc(NC(=O)Cn2c(O)c(N=NC(=O)c3ccccc3O)c3ccccc32)c1	45µM*	-15%	91%	16µM*	?	-34%	47*	·	?
Cc1ccc(-c2nnn3c2nc(NCCc2ccc(Cl)cc2)c2ccccc23)cc1	-14%	-6%	39%	4%	·	-5%	·	·	·
COCCn1c(C)cc(C(=O)COC(=O)c2ccc3c(c2)NC(=O)CS3)c1C	?	-11%	-3%	9%	-5%	8%	·	·	·
O=C(Nc1ccccc1)N1CCC2(CC1)CCN(C(=O)c1ccncc1)CC2	·	1%[60.1 µM]	·	·	·	·	·	·	·
Oc1ccc(NCc2ccccc2OCc2ccccc2Cl)cc1	·	-26%	?	24%	·	?	·	·	?
O=C(N/N=C/c1ccc(O)cc1O)C(=O)N/N=C/c1ccc(O)cc1O	-18%	-14%	?	?	-8%[11.6 µM]	-19%	9.5*	·	17*

Source: PubChem (National Center for Advancing Translational Sciences (NCATS))
